Screening data from PubChem.
Tg IFNy HTS = T. gondii growth inhibition with IFN-gamma, primary screen, cell-based | Toxoplasma gondii growth in IFN-gamma-treated host cells; active compounds read low | activity change, negative = inhibition, % (no concentration beside the values) | hit rate 3.8% among 69,000; in the data active = activity change below about -70%, passing the limit was not always enough;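 note: host cells are HeLa cells infected with Toxoplasma gondii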
Large screens that a line does not name were inactive; ! = a repeat was not active. This is one part of a sample in which hits are shown more often than they occur.

COc1cc2ncnc(Sc3ccc(Cl)cc3)c2cc1OC	none
c1csc(-c2nc3ccc4ccccc4c3c3c2CCC3)c1	none
Cn1cc(C[C@H]2[C@@H](O)CCN2C(=O)Cc2ccc(F)cc2)cn1	none
CCS(=O)(=O)N1CCN(c2nnc(-c3cccs3)c(-c3cccs3)n2)CC1	none
COc1ccc(-c2nc(C)c(C(C)=O)n2O)cc1OC	none
CCN(CC)c1ncnc2c1cnn2-c1ccccc1	none
Brc1ccc(Nc2c3ccccc3nc3ccccc23)cc1	Tg IFNy HTS -92
O=C1COc2ccc(C(=O)CSc3nc(-c4ccc(Cl)cc4)cs3)cc2N1	none
O=C(CN1C(=O)CCc2cc(S(=O)(=O)N3CCCC3)ccc21)Nc1ccc(Cl)cc1	none
Cc1ccc(NC(=O)c2cncc(NS(=O)(=O)c3ccc(Br)cc3)c2)cc1	none
CCCCCCCCCCCCCCCC(=O)OC[C@H](NC(=O)C(Cl)Cl)[C@H](O)c1ccc([N+](=O)[O-])cc1	none
Cc1oc(-c2ccc(C(=O)N(C)Cc3ccccc3)cc2)nc1CN1CCN(c2ccccc2)CC1	Tg IFNy HTS -94
CC1(C)CC2(CCCN(Cc3nc4c(c(=O)[nH]3)C3(CCCCC3)Cc3ccccc3-4)C2)CCO1 (stereo not drawn)	Tg IFNy HTS -85
COc1ccc(-c2nc(N3CCc4ccccc4C3)c3ccccc3n2)cc1	none
CS(=O)(=O)N1CC[C@H]2O[C@@H](COCc3ccncc3)CC[C@H]21	none
C[C@@H]1CCCCO[C@@H](CN(C)Cc2ccc(Cl)c(Cl)c2)[C@H](C)CN([C@@H](C)CO)C(=O)c2cc(NS(=O)(=O)c3cccs3)ccc2O1	none
CO[C@@H]1CN(C)C(=O)c2cc(NC(=O)c3ccc(Oc4ccccc4)cc3)ccc2OC[C@H](C)NC[C@H]1C	Tg IFNy HTS -121.8
COc1cc2ncnc(Nc3ccc(Cl)cc3F)c2cc1OC	Tg IFNy HTS -82
COc1cc(OC)cc(C(=O)NCCc2sc(-c3cccc(F)c3)nc2C)c1	none
CSc1ccc(C(=O)C2CCCN(S(=O)(=O)c3ccccc3)C2)cc1 (stereo not drawn)	none
CCn1nc2c(c1C(=O)Nc1nnc(-c3ccc(OC)c(OC)c3)s1)CCCC2	none
Cc1noc(C)c1NC(=O)N1CCC(n2cc(C(C)(C)C)nn2)CC1	none
CS(=O)(=O)c1ccc(-c2ccccc2C(N)=O)cc1	none
COc1cccc(NC(=O)N2CC(=O)N3[C@H](C2)[C@@H](c2ccc(C#CCC4CCCC4)cc2)[C@@H]3CO)c1	none
Cc1nnsc1C(=O)N1CCCC(N(C)C(=O)c2nccc3ccccc23)CC1 (stereo not drawn)	none
CC(C)c1cc(C(=O)Nc2ccc(Cn3cncn3)cc2)cs1	none
CC(=O)N1CCC(C(=O)NCc2ccccc2)(N(C(=O)c2ccc(C)cc2)c2ccc(C)cc2)CC1	none
CCOc1ccc(-c2cnc[nH]2)cc1OCC	none
C1=CC[C@H]2CN(Cc3cnc(CC4CCCC4)[nH]3)C[C@H]2C1	none
Cc1ccc(SC2CCN(Cc3ccc(CO)o3)CC2)cc1	none
Cc1nn(CCC(C)C)c2c1C(CCc1ccccc1)CC(=O)N2 (stereo not drawn)	none
COC(=O)c1ccc(NC(=O)C(=O)NCCc2csc(-c3ccc(F)cc3)n2)cc1	none
CCn1nc(C)c(C(C)NS(=O)(=O)c2ccc(OC)c(C)c2)c1C (stereo not drawn)	none
O=C(Nc1ccccc1)N1C[C@@H]2C[C@H](C(=O)N3CCOCC3)[C@@H](C1)O2	none
C[C@@H]1CCCCO[C@H](CN(C)C(=O)C2CCCCC2)[C@H](C)CN([C@H](C)CO)C(=O)c2cc(NS(=O)(=O)c3ccccc3)ccc2O1	Tg IFNy HTS -145
CCOc1ccccc1C(=O)Nc1ccc(-c2nc(Cn3nc(C)c(C)c3C)c(C)o2)cc1	none
O=C1c2ccccc2-c2n[nH]c3cccc1c23	Tg IFNy HTS -90.9!
CSc1ccc(C2c3[nH]c4ccccc4c3CCN2C(=O)CCC2CCCC2)cc1 (stereo not drawn)	Tg IFNy HTS -122
CCN1c2cc(C)ccc2-n2cccc2C12CCN(C(=O)Nc1ccc(F)cc1)CC2	Tg IFNy HTS -96
CN(C)CCNC(=O)c1cc(-c2cnc(-c3ccnn3C)nc2)cn1C	none
COCCc1ncc(CN(Cc2ccncc2)Cc2ccc3c(c2)OCO3)cn1	Tg IFNy HTS -71
O=C(Cn1c(=O)cc(C(=O)N2CCCCC2)c2ccccc21)Nc1ccc(Cl)cc1	none
COCc1ncn2c1CN(S(=O)(=O)c1cccc(OC)c1)CC2	none
Cn1cc(N2CC3(CCN(CCO)C3)CC2=O)cn1 (stereo not drawn)	Tg IFNy HTS -87
CC(=O)Nc1ccc(Cl)c(C(=O)NCCSc2ncn[nH]2)c1	none
CC(C)c1nccc(CN2CCN(S(=O)(=O)c3ccccc3)CC2)n1	none
CC(=O)Nc1ccc2c(c1)CCc1ccccc1-2	none
Fc1ccc(N2CCC3(CC2)CC(c2cccnc2)CO3)cc1 (stereo not drawn)	Tg IFNy HTS -81.7
CC(=O)NCCC(=O)Nc1nnc(Cc2ccccc2C)s1	none
COc1ncc(C(=O)NC(Cc2ccccc2)c2ccc3c(c2)OCCO3)cn1 (stereo not drawn)	none
O=C(O)/C=C/c1ccc(-c2ccc(O)c(C34CC5CC(CC(C5)C3)C4)c2)cc1	Tg IFNy HTS -79
CCCc1cc(C(=O)N2CCCC(c3cc4ccccc4cn3)C2)n(C)n1 (stereo not drawn)	none
COc1cc2c(cc1OC)-c1nnc(C)n1C(C)(C)C2	none
N#CC1(C(=O)N2CCCn3nnc(Cn4cccc4)c3C2)CC1	none
COCC(=O)N1CCc2c([nH]c3ccccc23)C1c1ccc(C)cc1 (stereo not drawn)	none
CCOC(=O)N1c2ccc(C(C)C)cc2C=CC1C#N (stereo not drawn)	none
C[C@@H]1CCCCO[C@H](CN(C)Cc2ccncc2)[C@H](C)CN([C@@H](C)CO)C(=O)c2cc(NS(=O)(=O)c3ccc(Cl)cc3)ccc2O1	none
CC1=C(C(=O)NCCCN(C)c2ccccc2)C2(CCN(S(C)(=O)=O)CC2)OC1=O	none
OC1(c2ccc(Cl)c(C(F)(F)F)c2)CCN(CCCC(c2ccc(F)cc2)c2ccc(F)cc2)CC1	Tg IFNy HTS -85!
Cc1cccc(-c2nnc(-c3nc(Nc4ccc(C)c(F)c4)c4ccccc4n3)o2)c1	none
COc1ccc(-n2c(C)c3c(OC)cccc(=O)c3c2C)cc1	none
CC(=O)N1CCC[C@H]1C(=O)N(Cc1ccco1)Cc1ccco1	none
CCCc1cc(CNC(=O)c2oc3c(C)cccc3c2C)on1	none
CCOC(=O)c1c(NC2CCCCC2)c2ccc(Cl)cc2[nH]c1=O	none
COc1ccc2[nH]c3c(c2c1)CCNC3=O	Tg IFNy HTS -89
CC(=O)[C@H]1CC[C@H]2[C@@H]3CCC4=CC(=O)CC[C@]4(C)[C@H]3[C@H](O)C[C@]12C	none
O=C(Nc1ccc([N+](=O)[O-])cc1O)Nc1ccccc1Br	none
O=S(=O)(c1ccccc1)c1cnc2c(N3CCNCC3)cccc2c1	none
CCOc1ccc2[nH]c(=O)c(CN(C)Cc3cc(C)on3)cc2c1	none
O=C(/C=C/c1cccc(S(=O)(=O)Nc2ccccc2)c1)NO	Tg IFNy HTS -71
O=C(Nc1cccc(Cl)c1)c1ccccn1	none
CCCNC(=O)c1cc(-c2cnc(-c3cccnc3)nc2)cn1C	Tg IFNy HTS -90.9
c1cnc(N2CCN(Cc3ccc4c(c3)OCO4)CC2)nc1	none
C[C@@H]1CN([C@@H](C)CO)C(=O)c2cc(C3=CCCCC3)cnc2O[C@@H]1CN(C)S(=O)(=O)c1cn(C)cn1	none
Cc1cc(-c2cc(NC3CCNCC3)nc3[nH]ccc23)c(=O)[nH]c1C	Tg IFNy HTS -85
CN(C)C(=O)[C@H]1C[C@@H]2CCN(S(C)(=O)=O)C[C@H]2O1	none
CC(=O)c1cccc(-n2c(Cc3ccc(O)cc3)n[nH]c2=O)c1	none
C[C@@H](NC(=O)C[C@H]1CC[C@@H]2[C@H](COc3ccc(NS(=O)(=O)c4ccc(Cl)cc4)cc3C(=O)N2C)O1)c1ccccc1	none
CC(C)C[C@H]1C(=O)N2CCC[C@H]2[C@]2(O)O[C@](NC(=O)[C@@H]3C=C4c5cccc6[nH]c(Br)c(c56)C[C@H]4N(C)C3)(C(C)C)C(=O)N12	none
COc1ccc(N(C)S(=O)(=O)c2csc(C(=O)Nc3ccon3)c2)cc1	none
